From PubChem
Pf Dd2 growth: Plasmodium falciparum Dd2 growth inhibition. hit rate 4.3% among 120,000. P. falciparum Dd2 growth, SYBR Green, 72 h. Potency, µM (titrated, usually from 28.9 µM), actives largely listed as inhibitors; active = well fitted inhibition curve with a large enough effect; note: nearly all actives have a fitted effect of over 65% in size
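Readout: SYBR Green fluorescence, 485 nm excitation, 535 nm emission, after ~16 h lysis at 37C. Before that, Dd2-infected red cells (2.5% hematocrit) grew 72 h with compound, 29 uM top final concentration.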
Hits are given with their value; [ ] = another dose, or the depositor's remark. Shown is part of a subset that was picked to be rich in hits.

Screening Cc1nc(C2CC(NC3CCN(c4ccccc4F)CC3)C2)cc(=O)[nH]1 (stereo not given) returned Pf Dd2 growth inactive.
`Cc1ccc(NC(=O)CN2C(=O)NC3(CCCCC3)C2=O)c(C)c1` gave Pf Dd2 growth inactive.
For CC(C)N1C(=O)C2(CCCC2)C1C(=O)NC1CCCC1 (stereo not given) the results were Pf Dd2 growth inactive.
O=C(Nc1ccccc1CCc1ccccn1)C1CCN(c2cnn(Cc3ccccc3)c(=O)c2)C1 (stereo not given) was read as Pf Dd2 growth 4.47µM.
Screening CCCN1CCN(CCCNC(=O)c2ccc3c(c2)sc2nc(-c4ccc(OCC)cc4)cn23)CC1 returned Pf Dd2 growth 1.3µM.
For O=C1CCN(C(=O)C2CCCCC2)CCCC(C(=O)NCc2ccccc2)CCN1 (stereo not given) the results were Pf Dd2 growth inactive.
For O=C(c1ccccn1)N1CCC(c2cc(-c3ccc(F)cc3)n[nH]2)CC1 the results were Pf Dd2 growth inactive[5.79 µM].
For O=C(CC1CCN(C(=O)Nc2ccccc2)C1)NC1CC1 (stereo not given) the results were Pf Dd2 growth inactive.
O=C(CN1C(=O)C(c2ccccc2)=NC12CCCC2)NC1CCCCC1 was read as Pf Dd2 growth inactive.
For CNC(=O)c1noc(CN2CCCC(CCc3c(F)cccc3F)C2)n1 (stereo not given) the results were Pf Dd2 growth inactive.
`O=C(c1ccc(C(F)(F)F)cc1)N1CCC(N2CCCC2=O)CC1` gave Pf Dd2 growth inactive.
C=Cc1ccc(Cn2c(C(=O)O)c(CNCCc3ccco3)c3ccc(C)cc32)cc1 was read as Pf Dd2 growth inactive.
`COCCNC(=O)N1CCc2nn(CC3CC3)c(=O)n2CC1` gave Pf Dd2 growth inactive.
O=C(CN1C(=O)C2(SCC(=O)N2c2ccccc2)c2ccccc21)NCCc1ccccc1 (stereo not given) was read as Pf Dd2 growth inactive.
For COc1cccc2c1ccn2CCNC(=O)Cn1nc2c(cc1=O)CCCCC2 the results were Pf Dd2 growth inactive.
`OC1(CN2CCC(OCc3ccccn3)CC2)CNCCOC1` (stereo not given) gave Pf Dd2 growth inactive.
`CCN(Cc1ccccc1)S(=O)(=O)c1ccc2[nH]c3c(c2c1)CCCCC3` gave Pf Dd2 growth 13µM.
Screening O=C(NCC1Cn2cccc2CN1Cc1ccccc1)c1cncc(Br)c1 (stereo not given) returned Pf Dd2 growth 10µM.
`Cc1ccc(CN2C(=O)OC(c3cccc(NC(=O)c4ccccc4)c3)C2C(=O)NCCC(C)C)cc1` (stereo not given) gave Pf Dd2 growth 7.1µM.
Screening Cc1noc(C)c1-c1cc2cc(C(C)C)oc2c(-c2cccc(CO)c2)n1 returned Pf Dd2 growth inactive.
O=c1c2oc3ccccc3c2n(Cc2ccccc2)c(=O)n1Cc1ccc2c(c1)OCO2 was read as Pf Dd2 growth inactive.
`COc1ccc(CC(=O)N2CCC(Cc3nc(-c4ccc(F)cc4)no3)CC2)cc1` gave Pf Dd2 growth inactive.
COc1ccc(C(=O)N2CCC(N3C(=O)C(O)C34CCCCC4)CC2)c(OC)c1 (stereo not given) was read as Pf Dd2 growth inactive.
C=CCn1cc(CN2CCOc3c(O)cc(-c4cccc(Cl)c4)cc3C2)cn1 was read as Pf Dd2 growth 11µM.
Screening O=C(NCc1ccccn1)c1csc(N2CCN(c3ccccc3)CC2)n1 returned Pf Dd2 growth inactive.
Screening CCCn1cc(S(=O)(=O)c2ccccc2)c(=O)c2cc(F)c(N3CCCC3)cc21 returned Pf Dd2 growth inactive.
For COc1cccc(N2C(=O)NC(=NC3CCCCC3)C23CCN(Cc2ccccc2)C3)c1 (stereo not given) the results were Pf Dd2 growth inactive.
Cc1ccc(C)c(CC(=O)NCc2cc3n(n2)CCCN(CC(C)C)C3)c1 was read as Pf Dd2 growth inactive.
CC(=O)N1Cc2ccccc2CC2(CCCN(CC3CCNC3)C2)C1 (stereo not given) was read as Pf Dd2 growth inactive.
`N#Cc1ccc(OCc2nc3c(n2Cc2ccccc2)C(=O)N(CC2CC2)CCN3)cc1` gave Pf Dd2 growth 10µM.
`O=C(Nc1ccc(Cl)cc1)N1Cc2[nH]cnc2C[C@H]1c1nc(-c2ccc(F)c(Cl)c2)no1` gave Pf Dd2 growth inactive.
`COc1cccc(C(=O)N2CCC(C(=O)Nc3cccc(Cl)c3)CC2)c1` gave Pf Dd2 growth inactive.
For Cc1ncc2c(c1CNC(=O)COc1ccc(F)cc1)CCNC2 the results were Pf Dd2 growth inactive.
Screening COc1ccc(-c2cn3cccnc3n2)cc1NC(=O)Nc1cc(C)ccc1C returned Pf Dd2 growth 11µM.
`COc1ccc(C)cc1NC(=O)N1C[C@@H](F)C[C@H]1C(=O)N1CCCCC1` gave Pf Dd2 growth inactive.
For O=C(COc1ccc(-c2nnc3n2CCCC3)cc1)Nc1ccccc1 the results were Pf Dd2 growth 7.94µM.
Screening Cc1cn2nc(C(=O)N3CCC(NC(=O)c4ccc(F)cc4Cl)CC3)cc2c(=O)[nH]1 returned Pf Dd2 growth inactive.
`COc1cccc(CC(=O)N2CC(CO)C3(CCNCC3)C2)c1` (stereo not given) gave Pf Dd2 growth inactive.
For CS(=O)(=O)NC1CCN(c2cc(C3CC(N)C3)nc(N)n2)CC1 (stereo not given) the results were Pf Dd2 growth inactive.
CC(C)(C)c1ccc(C(=O)N2CCC(c3nc(C4CCOC4)no3)CC2)cc1 (stereo not given) was read as Pf Dd2 growth inactive.
Cc1ccc(Cl)cc1N1CCN(C(=O)CCS(=O)(=O)c2cc(Br)cc3c2N(C(=O)C2CC2)CC3)CC1 was read as Pf Dd2 growth 10µM.
CCOc1ccc(-c2cc3nc(C4CCN(C(=O)OC(C)(C)C)CC4)c(C(=O)Nc4ccc(C)cc4C)cn3n2)cc1 was read as Pf Dd2 growth 8.9µM.
For COCCOCc1nc(C2CCN(C(=O)C3(c4ccccc4)CC3)C2)no1 (stereo not given) the results were Pf Dd2 growth inactive.
Screening O=C(Nc1ccc(O)c(-c2nc3ccccc3o2)c1)c1ccc(Br)cc1 returned Pf Dd2 growth 2.82µM.
`Cc1cc(C(=O)N[C@@H]2CN(Cc3ccccc3)C[C@H]2CN(C)C)n(C)n1` gave Pf Dd2 growth inactive.
For Cc1cccc(Cn2nc3n(c2=O)CCCCC3)c1 the results were Pf Dd2 growth inactive.
Screening CC(C)NC(=O)[C@H]1O[C@H](CCN2CCN(c3ccc(F)cc3)CC2)CC[C@@H]1O returned Pf Dd2 growth inactive.
`CC(C)N1CCN(C2CCN(c3ccc4c(c3)OCO4)CC2)CC1CCO` (stereo not given) gave Pf Dd2 growth inactive.
COCCC1(NC(=O)C2CCOCC2)CCN(C(=O)C2CCCCC2)CC1 was read as Pf Dd2 growth inactive.
O=C1Nc2ccccc2C12CCN(c1cc(C3CC(O)C3)ncn1)CC2 (stereo not given) was read as Pf Dd2 growth inactive.
CCN1CCN(CCNC(=O)C2CCCCC(=O)N2Cc2ccccc2)CC1 (stereo not given) was read as Pf Dd2 growth inactive.
For O=C(NCc1cn[nH]c1-c1cccs1)c1cn(CCC2CCCCN2)nn1 (stereo not given) the results were Pf Dd2 growth inactive.
COc1ccc(NC(=O)C2CCN(C(=O)c3ncn4c3COC(c3ccccc3)C4)CC2)cc1OC (stereo not given) was read as Pf Dd2 growth inactive.
C[C@]1(O)CCN(C(=O)CCc2c[nH]c3ccccc23)C[C@@H]1O was read as Pf Dd2 growth inactive.
